According to PubChem BioAssay:
Calls of active or inactive are those of the source.

Tests used:
[1] = tested on: Wnt5a (protein binding on small-molecule microarray); experiment: Wnt5a binders on small-molecule microarray, primary screen, biophysical, 635/667 nm fluorescence (AID 1142); settings: 635 nm fluorescence, higher = more signal;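 note: fluorescence read at 667 nm with signal to noise per printed feature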
[2] = cell viability in Huh7 cells, primary screen, cytotoxicity control for HCV replication inhibitor project, CellTiter-Glo luminescence, basal, 48 h (AID 1143); settings: Huh7 HCV replicon, higher = more signal, called active from +8 up or from −8 down;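 note: Huh7 hepatoma cells carrying a hepatitis C replication reporter with no stimulus; test concentration not given here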
[3] = CREB reporter modulators without forskolin, primary screen, cell-based, PC12, CRE-LacZ reporter, unstimulated (AID 1145); settings: no forskolin, luminescence, 4.5 h, higher = more signal, called active from +8 up or from −8 down
[4] = CREB reporter modulators under forskolin, primary screen, cell-based, PC12, CRE-LacZ reporter, forskolin-stimulated (AID 1146); settings: luminescence, 4.5 h, higher = more signal, called active from +8 up or from −8 down;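 note: PC12 cells with 6xCRE LacZ reporter stimulated by forskolin 10 µM; beta-galactosidase reporter signal reflecting CREB driven transcription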
[5] = biological target: Streptavidin (Streptomyces avidinii) (UniProt P22629); experiment: streptavidin binders on small-molecule microarray, primary screen, artefact control for SMM compound annotation, biophysical, 635/667 nm fluorescence (AID 1147); settings: streptavidin binding, higher = more signal;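 note: signal reflects streptavidin binding to arrayed compounds as a control protein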
Chain of Streptavidin (Streptomyces avidinii) (P22629 whole entry, looked up): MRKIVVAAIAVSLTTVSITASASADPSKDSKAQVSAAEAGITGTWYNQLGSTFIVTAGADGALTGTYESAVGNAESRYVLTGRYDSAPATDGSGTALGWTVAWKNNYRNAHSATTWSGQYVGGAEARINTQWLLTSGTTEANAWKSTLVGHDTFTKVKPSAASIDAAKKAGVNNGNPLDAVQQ

[6] = small-molecule binders of probe aInhba, primary screen, biochemical, small-molecule microarray, 635/667 nm fluorescence (AID 1148); settings: higher = more signal;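 note: score merges 667nm spot fluorescence with signal-to-noise for antibody binding to printed compounds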
Torsin-1A (Homo sapiens) [7] = biological target: Torsin-1A (Homo sapiens) (UniProt O14656); experiment: torsin A binders from cell lysate, primary screen, small-molecule microarray, wild-type, 635/667 nm (AID 1149); settings: COS7 hTOR1A-WT lysate, 635 nm fluorescence, higher = more signal
Chain of Torsin-1A (Homo sapiens) (O14656 whole entry, looked up): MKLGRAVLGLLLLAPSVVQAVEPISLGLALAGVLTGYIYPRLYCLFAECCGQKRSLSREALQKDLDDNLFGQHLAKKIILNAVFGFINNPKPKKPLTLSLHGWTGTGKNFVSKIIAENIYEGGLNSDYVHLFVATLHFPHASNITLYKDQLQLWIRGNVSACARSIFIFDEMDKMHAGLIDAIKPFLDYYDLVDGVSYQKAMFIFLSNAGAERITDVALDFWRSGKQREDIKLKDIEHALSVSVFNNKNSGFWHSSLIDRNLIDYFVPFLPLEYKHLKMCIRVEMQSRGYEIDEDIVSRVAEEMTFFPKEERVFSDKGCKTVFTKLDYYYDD

Torsin-1A (Homo sapiens) [8] = biological target: Torsin-1A (Homo sapiens) (UniProt O14656); experiment: small-molecule binders of mutant TOR1A in lysate, primary screen, cell lysate, small-molecule microarray, COS7 lysate, 635/667 nm fluorescence (AID 1150); settings: COS7 hTOR1A mutant lysate, 635 nm fluorescence, higher = more signal;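 note: score pools 667 nm emission and signal to noise measuring lysate protein binding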
[9] = tested on: Sonic hedgehog protein (Shh); experiment: small-molecule binders of Shh protein, primary screen, biochemical, small-molecule microarray, 635/667 nm fluorescence (AID 1151); settings: small-molecule microarray binding, 635 nm fluorescence; higher = more signal;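 note: Shh protein binding to compounds spotted on small-molecule microarray slides; score combines spot fluorescence intensity with signal-to-noise across triplicate slides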
[10] = E. coli DRC41 culture turbidity changes, primary screen, E. coli filamentation inducer project, strain DRC41, OD650, 48 h (AID 1152);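 note: E. coli MC1000 strain DRC41 lacking acrAB efflux pump and sulA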; settings: E. coli DRC41 (acrAB sulA), higher = more signal, called active from +8 up or from −8 down
[11] = small-molecule binders of probe aLefty1, primary screen, biochemical, small-molecule microarray, 635/667 nm fluorescence (AID 1153); settings: higher = more signal;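 note: score merges spot fluorescence with signal-to-noise ratio from the scanned slide images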
[12] = PSAC antagonists in infected red cells, primary screen, cell-based, P. falciparum Indochina, OD700, 1 h (AID 1154); settings: P. falciparum Indochina infected RBC osmotic lysis, higher = more signal, called active from +8 up or from −8 down
[13] = PSAC antagonists in infected red cells, primary screen, cell-based, P. falciparum Indochina, OD700, 2 h (AID 1155);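 note: lysis reports solute entry through the parasite surface anion channel PSAC; channel blockers reduce lysis of infected cells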; settings: P. falciparum Indochina infected erythrocytes, osmotic lysis OD700; higher = more signal, called active from +8 up or from −8 down
[14] = osmotic lysis modulators in infected erythrocytes, primary screen, PSAC antagonist project, cell-based, P. falciparum Indochina, OD700, 3 h (AID 1156); settings: higher = more signal, called active from +8 up or from −8 down
[15] = PSAC antagonists in infected red cells, primary screen, cell-based, P. falciparum Indochina, OD700, 18 h (AID 1157); settings: P. falciparum Indochina infected erythrocytes, osmotic lysis OD700, 18 h; higher = more signal, called active from +8 up or from −8 down
[16] = modulators of S6 phosphorylation in cells, primary screen, cell-based, A549, cytoblot, luminescence, serum-stimulated (AID 1158); settings: A549 phospho-S6 cytoblot, 5 h, higher = more signal;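 note: serum-stimulated A549 lung adenocarcinoma cells; signal is phosphorylated S6 detected by cytoblot immunostaining with HRP secondary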
[17] = biological target: NADPH oxidase 2 (Homo sapiens) (UniProt P04839); experiment: NOX2-dependent H2O2 signal modulators, primary screen, NOX inhibitor project, cell-based, HEK293-NOX2, PMA-stimulated, Amplex Red fluorescence (AID 1159); settings: 45 min, higher = more signal, called active from +8 up or from −8 down; note: test concentration not given here
Chain of NADPH oxidase 2 (Homo sapiens) (P04839 whole entry, looked up): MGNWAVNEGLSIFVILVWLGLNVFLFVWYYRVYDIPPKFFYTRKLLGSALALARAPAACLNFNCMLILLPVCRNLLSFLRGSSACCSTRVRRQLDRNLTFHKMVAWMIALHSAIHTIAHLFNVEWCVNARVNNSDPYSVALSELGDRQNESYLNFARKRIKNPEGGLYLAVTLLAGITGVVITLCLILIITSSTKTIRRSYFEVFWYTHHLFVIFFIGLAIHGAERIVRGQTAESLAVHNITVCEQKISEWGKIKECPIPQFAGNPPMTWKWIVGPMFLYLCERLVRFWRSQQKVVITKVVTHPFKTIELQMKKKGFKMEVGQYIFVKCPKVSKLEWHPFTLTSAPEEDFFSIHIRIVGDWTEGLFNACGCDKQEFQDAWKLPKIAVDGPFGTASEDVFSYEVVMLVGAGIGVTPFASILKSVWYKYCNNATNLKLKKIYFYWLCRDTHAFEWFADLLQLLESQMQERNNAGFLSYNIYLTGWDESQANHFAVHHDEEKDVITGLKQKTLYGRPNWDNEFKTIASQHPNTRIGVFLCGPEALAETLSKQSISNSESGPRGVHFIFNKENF

[18] = biological target: NADPH oxidase 4 (Homo sapiens) (UniProt Q9NPH5); experiment: NOX4-dependent H2O2 signal modulators, primary screen, NOX inhibitor project, cell-based, HEK293-NOX4, tetracycline-induced, Amplex Red fluorescence (AID 1160); settings: 45 min, higher = more signal, called active from +8 up or from −8 down
Chain of NADPH oxidase 4 (Homo sapiens) (Q9NPH5 whole entry, looked up): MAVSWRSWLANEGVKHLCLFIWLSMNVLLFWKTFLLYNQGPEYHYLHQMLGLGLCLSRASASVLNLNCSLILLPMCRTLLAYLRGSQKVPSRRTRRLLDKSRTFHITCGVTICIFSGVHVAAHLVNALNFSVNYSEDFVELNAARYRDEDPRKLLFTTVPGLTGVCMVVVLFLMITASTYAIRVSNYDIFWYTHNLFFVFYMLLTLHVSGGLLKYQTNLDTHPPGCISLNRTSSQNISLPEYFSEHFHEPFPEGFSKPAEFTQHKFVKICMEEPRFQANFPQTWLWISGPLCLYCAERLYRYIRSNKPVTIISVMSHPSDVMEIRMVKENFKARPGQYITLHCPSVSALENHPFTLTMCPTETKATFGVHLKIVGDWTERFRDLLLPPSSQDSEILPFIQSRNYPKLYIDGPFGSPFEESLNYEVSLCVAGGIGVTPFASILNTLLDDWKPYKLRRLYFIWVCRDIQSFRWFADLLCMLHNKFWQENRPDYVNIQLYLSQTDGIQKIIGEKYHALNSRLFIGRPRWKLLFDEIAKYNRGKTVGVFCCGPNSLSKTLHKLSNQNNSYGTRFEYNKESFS

[19] = biological target: NADPH oxidase 5 (Homo sapiens) (UniProt Q96PH1); experiment: NOX5-dependent H2O2 signal modulators, primary screen, NOX inhibitor project, cell-based, HEK293-NOX5, Amplex Red fluorescence (AID 1161); settings: HEK293-NOX5, ionomycin, 45 min, higher = more signal
Chain of NADPH oxidase 5 (Homo sapiens) (Q96PH1 whole entry, looked up): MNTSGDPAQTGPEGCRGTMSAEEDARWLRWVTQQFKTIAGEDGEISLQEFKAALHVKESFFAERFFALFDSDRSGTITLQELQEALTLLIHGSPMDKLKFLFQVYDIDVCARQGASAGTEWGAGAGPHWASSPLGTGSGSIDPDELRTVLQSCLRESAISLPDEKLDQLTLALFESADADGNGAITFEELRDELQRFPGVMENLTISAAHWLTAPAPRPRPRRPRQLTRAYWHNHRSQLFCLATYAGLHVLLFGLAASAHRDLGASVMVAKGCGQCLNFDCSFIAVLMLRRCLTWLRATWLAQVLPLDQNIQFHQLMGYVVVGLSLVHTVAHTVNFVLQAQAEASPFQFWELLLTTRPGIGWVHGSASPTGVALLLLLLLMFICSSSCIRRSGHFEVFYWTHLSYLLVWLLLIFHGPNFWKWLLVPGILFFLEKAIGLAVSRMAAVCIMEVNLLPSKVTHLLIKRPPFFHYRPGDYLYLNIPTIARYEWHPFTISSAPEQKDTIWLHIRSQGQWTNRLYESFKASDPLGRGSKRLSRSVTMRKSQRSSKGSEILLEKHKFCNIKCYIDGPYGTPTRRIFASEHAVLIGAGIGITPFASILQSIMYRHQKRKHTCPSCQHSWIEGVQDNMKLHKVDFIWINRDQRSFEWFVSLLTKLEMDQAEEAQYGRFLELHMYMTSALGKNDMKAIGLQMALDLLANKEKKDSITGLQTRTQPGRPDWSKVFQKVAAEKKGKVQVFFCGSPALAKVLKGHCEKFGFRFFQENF

| Compound | composite z-score [1] | z-score [2] | z-score [3] | z-score [4] | composite z-score [5] | composite z-score [6] | composite z-score (Torsin-1A (Homo sapiens) [7]) | composite z-score (Torsin-1A (Homo sapiens) [8]) | composite z-score [9] | z-score [10] | composite z-score [11] | z-score [12] | z-score [13] | z-score [14] | z-score [15] | z-score [16] | z-score [17] | z-score [18] | z-score [19] |
| --- | --- | --- | --- | --- | --- | --- | --- | --- | --- | --- | --- | --- | --- | --- | --- | --- | --- | --- | --- |
| C=C(COC)/C(=C/C[C@H](OC(C)=O)c1ccc(OCCO)cc1)c1cnc2ccccc2c1 | 0.248 | -0.843 (inactive) | 7.3 (inactive) | -0.862 (inactive) | 0.864 | 0.0082 | 0.654 | -0.0171 | 1.99 | 1.25 (inactive) | 0.199 | 13.5 (active) | -0.0743 (inactive) | 1.05 (inactive) | -0.947 (inactive) | -0.117 | 1.32 (inactive) | 0.767 (inactive) | -0.593 |
| O=C1O[C@@H](c2ccccc2)[C@@H](c2ccccc2)N2[C@@H](c3ccccc3OCCO)[C@]3(C(=O)Nc4ccc(C#CC5=CCCCC5)cc43)[C@@H](C(=O)O)[C@H]12 | 0.26 | -4.37 (inactive) | 0.245 (inactive) | 13.7 (active) | 0.841 | -0.0006 | 0.13 | 0.261 | 0.195 | 1.72 (inactive) | 0.19 | -1.69 (inactive) | -2.47 (inactive) | -13.4 (active) | -2.89 (inactive) | 0.661 | 2.26 (inactive) | -2.11 (inactive) | -2.75 |
| CCOC(=O)C[C@H]1[C@H](OC(=O)Cc2ccc3c(c2)OCO3)[C@@H](NC(=O)CC(C)C)c2cc(OCCCO)ccc2N1C(=O)c1ccccc1 | 0.416 | -0.957 (inactive) | 0.162 (inactive) | -1.48 (inactive) | -0.195 | 0.126 | -0.155 | 0.287 | 0.526 | 2.39 (inactive) | 0.0698 | 0.4 (inactive) | -1.02 (inactive) | -0.462 (inactive) | -1.5 (inactive) | 0.622 | 0.337 (inactive) | 0.52 (inactive) | 0.47 |
| C[C@@H]1CC[C@H]2C(=O)N3[C@@H](CC[C@@H](C)[C@@H]3c3cccc(N4CCOCC4)c3)C(=O)N2[C@H]1c1cccc(Br)c1 | 0.205 | -0.167 (inactive) | 4.71 (inactive) | -0.902 (inactive) | 0.63 | 0.0561 | 0.472 | 0.418 | 0.994 | 0.801 (inactive) | -0.0061 | 8.99 (active) | 1.51 (inactive) | 0.826 (inactive) | 0.71 (inactive) | -0.246 | 0.693 (inactive) | 0.815 (inactive) | 0.717 |
| CO[C@H]1COC(=O)[C@H](Cc2ccccc2)NC(=O)CC=C[C@@H](C)[C@H](OC)COC(=O)CC=C[C@@H]1C | 0.175 | -1.21 (inactive) | -0.567 (inactive) | -1.15 (inactive) | -0.129 | -0.0954 | 0.109 | 0.189 | 0.549 | 0.284 (inactive) | -0.0241 | -0.144 (inactive) | -1.22 (inactive) | -1 (inactive) | -1.27 (inactive) | 0.501 | -3.05 (inactive) | 0.103 (inactive) | 0.784 |
| C=C(COC)/C(=C/C[C@@H](OC(C)=O)c1cccc(OCCO)c1)c1cc(C(=O)OC)ccc1OC | 0.0467 | -1.42 (inactive) | 4.69 (inactive) | -1.89 (inactive) | -0.798 | -0.0221 | 0.284 | -0.0193 | 0.654 | 1.37 (inactive) | 0.0319 | 15.7 (active) | 0.098 (inactive) | 0.363 (inactive) | -1.44 (inactive) | -0.316 | 1.51 (inactive) | 1.28 (inactive) | -1.1 |
| CC(C)N1CC=CC23O[C@@H]4/C=C\CCCOC(=O)C4[C@H]2C(=O)N(CCCCCO)[C@@H]3C1=O (stereo partly specified) | -0.22 | -0.143 (inactive) | 0.0564 (inactive) | 0.392 (inactive) | -1.52 | -0.244 | 1.5 | 1.58 | -0.641 | 1.57 (inactive) | -0.285 | -0.455 (inactive) | 0.0907 (inactive) | 0.658 (inactive) | -0.258 (inactive) | 0.946 | 0.845 (inactive) | -0.00488 (inactive) | 1.7 |
| CO[C@@H]1COC(=O)CC=C[C@@H](C)[C@H](OC)COC(=O)CC=C[C@H]1C | -0.0731 | -0.147 (inactive) | -0.658 (inactive) | -0.82 (inactive) | -0.428 | -0.253 | 0.685 | 0.349 | 1.29 | 0.356 (inactive) | -0.257 | -0.611 (inactive) | -0.163 (inactive) | -0.335 (inactive) | -0.0143 (inactive) | 0.711 | -0.49 (inactive) | 0.276 (inactive) | 0.586 |
| CO[C@@H]1COC(=O)[C@H](C)NC(=O)CC=C[C@@H](C)[C@H](OC)COC(=O)[C@H](C)NC(=O)CC=C[C@H]1C | 0.151 | -0.164 (inactive) | -0.205 (inactive) | -0.759 (inactive) | 1.17 | 0.0659 | 0.678 | -0.0045 | 0.622 | 1.02 (inactive) | -0.0984 | 0.174 (inactive) | 0.551 (inactive) | 0.0076 (inactive) | 0.108 (inactive) | 0.298 | 0.319 (inactive) | 0.114 (inactive) | 0.976 |
